± gives the standard deviation.
T1: HaloTag-ATRX ADD domain (163-292)
T1 chain: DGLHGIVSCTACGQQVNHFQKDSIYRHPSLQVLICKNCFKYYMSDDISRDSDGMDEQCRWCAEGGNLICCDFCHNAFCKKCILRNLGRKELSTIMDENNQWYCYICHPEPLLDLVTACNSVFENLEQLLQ

B1: Unmod H1 variant K T A K P K K A A P K K K (peptide)
chain: KTAKPKKAAPKKK
B2: Unmod H1 variant A P A P A E K T P V K K K (peptide)
chain: APAPAEKTPVKKK
B3: Unmod H1 variant A S G S F K L N K K A A S (peptide)
chain: ASGSFKLNKKAAS
B4: Unmod H1 variant S E T A P A A P A A P A P (peptide)
chain: SETAPAAPAAPAP
B5: Unmod H1 variant K A A S G E A K P K A K K (peptide)
chain: KAASGEAKPKAKK
B6: Unmod H1 variant V K K K A R K S A G A A K (peptide)
chain: VKKKARKSAGAAK
B7: Unmod H1 variant A K K P A G A A K K P K K (peptide)
chain: AKKPAGAAKKPKK
B8: Unmod H1 variant A V A A S K E R S G V S L (peptide)
chain: AVAASKERSGVSL
B9: Unmod H1 variant A A G A K K A K S P K K A (peptide)
chain: AAGAKKAKSPKKA
B10: Unmod H1 variant E K N N S R I K L G L K S (peptide)
chain: EKNNSRIKLGLKS

Molecular target: T1, HaloTag-ATRX ADD domain (163-292)
Assay: peptide microarray binding signal (635 nm), min-max normalized on array (fraction of array maximum); higher = stronger binding
Details: peptide region: Unmod H1 variant; binder concentration: 50 nM
Method in brief: (§1)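 Binding signal is the mean intensity of triplicate spots, min-max scaled within each library. Histone 13-mer peptide–cellulose conjugates were spotted in triplicate on nitrocellulose with a Cy3 tracer and blocked overnight at 4°C. Probing lasted 1 h at 4°C, either with biotin-labelled HaloTag reader fusions (10 nM to 1 μM) and streptavidin-Alexa Fluor 647 or with rabbit histone antibodies (1:10,000 to 1:2,000) and anti-rabbit Alexa 647. An Axon GenePix 4000B read signal at 635 nm and misprints at 532 nm.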

| Binder | peptide microarray binding signal |
| --- | --- |
| B1 | 0.01737 ± 0.0001 |
| B2 | 0.021 ± 0.0011 |
| B3 | 0.0207 ± 0.0013 |
| B4 | 0.0194 ± 0.0011 |
| B5 | 0.0252 ± 0.0022 |
| B6 | 0.0176 ± 0.00024 |
| B7 | 0.00931 ± 0.00023 |
| B8 | 0.0286 ± 0.0016 |
| B9 | 0.0119 ± 0.00059 |
| B10 | 0.0196 ± 0.00022 |

Same assay, conditions: peptide region: Unmod H1 variant; binder concentration: 500 nM

| Binder | peptide microarray binding signal |
| --- | --- |
| B1 | 0.00729 ± 0.00021 |
| B2 | 0.0189 ± 0.00097 |
| B3 | 0.00791 ± 0.00049 |
| B4 | 0.00995 ± 0.00098 |
| B5 | 0.0245 ± 0.0017 |
| B6 | 0.0081 ± 0.00035 |
| B7 | 0.00786 ± 0.00022 |
| B8 | 0.0273 ± 0.0012 |
| B9 | 0.01348 ± 5.3e-05 |
| B10 | 0.0155 ± 0.00098 |

Molecular target: HaloTag-ING2 PHD (mouse Ing2 200-280)
Assay: as above
Details: peptide region: Unmod H1 variant; binder concentration: 10 nM
Method in brief: as §1

| Binder | peptide microarray binding signal |
| --- | --- |
| B1 | 0.00203 ± 5.4e-05 |
| B2 | 0.00466 ± 0.00027 |
| B3 | 0.00233 ± 5.8e-05 |
| B4 | 0.00394 ± 0.0003 |
| B5 | 0.007579 ± 5.8e-05 |
| B6 | 0.00203 ± 4.1e-05 |
| B7 | 0.003103 ± 3e-05 |
| B8 | 0.011 ± 0.00034 |
| B9 | 0.003342 ± 1.8e-05 |
| B10 | 0.00585 ± 0.0006 |

Same assay, conditions: peptide region: Unmod H1 variant; binder concentration: 100 nM

| Binder | peptide microarray binding signal |
| --- | --- |
| B1 | 0.00532 ± 0.00022 |
| B2 | 0.012 ± 0.00083 |
| B3 | 0.00425 ± 7.2e-05 |
| B4 | 0.00418 ± 0.00041 |
| B5 | 0.0113 ± 0.0012 |
| B6 | 0.00553 ± 0.00055 |
| B7 | 0.00765 ± 0.00058 |
| B8 | 0.0228 ± 0.00053 |
| B9 | 0.00999 ± 0.0011 |
| B10 | 0.0201 ± 0.0018 |

Molecular target: anti-H3K4me3 antibody ab8580
Assay: as above
Details: peptide region: Unmod H1 variant; binder concentration: 1:2,000 dilution
Method in brief: as §1

| Binder | peptide microarray binding signal |
| --- | --- |
| B1 | 0.000755 ± 3e-05 |
| B2 | 0.00136 ± 0.00038 |
| B3 | 0.00132 ± 0.0003 |
| B4 | 0.00274 ± 0.001 |
| B5 | 0.000831 ± 4.9e-05 |
| B6 | 0.00145 ± 0.00015 |
| B7 | 0.0006041 ± 5.8e-06 |
| B8 | 0.00236 ± 0.00025 |
| B9 | 0.00068 ± 1.9e-05 |
| B10 | 0.00196 ± 0.00038 |

Same assay, conditions: peptide region: Unmod H1 variant; binder concentration: 1:10,000 dilution

| Binder | peptide microarray binding signal |
| --- | --- |
| B1 | 0.000913 ± 1.6e-05 |
| B2 | 0.00223 ± 7.3e-05 |
| B3 | 0.000913 ± 1.6e-05 |
| B4 | 0.00337 ± 0.00036 |
| B5 | 0.00171 ± 4.3e-05 |
| B6 | 0.00143 ± 2.4e-05 |
| B7 | 0.00217 ± 0.0002 |
| B8 | 0.00479 ± 0.00028 |
| B9 | 0.00143 ± 2.4e-05 |
| B10 | 0.00137 ± 4.9e-05 |

Molecular target: anti-H3K9me3 antibody ab8898
Assay: as above
Details: peptide region: Unmod H1 variant; binder concentration: 1:2,000 dilution
Method in brief: as §1

| Binder | peptide microarray binding signal |
| --- | --- |
| B1 | 0.000121 ± 1.3e-06 |
| B2 | 0.000906 ± 4.5e-05 |
| B3 | 0.000257 ± 2.7e-06 |
| B4 | 0.00159 ± 8.6e-05 |
| B5 | 0.000483 ± 1.7e-05 |
| B6 | 0.000272 ± 4.9e-06 |
| B7 | 0.000423 ± 8.2e-06 |
| B8 | 0.00335 ± 9.4e-05 |
| B9 | 0.0004379 ± 4.2e-06 |
| B10 | 0.000317 ± 5.6e-06 |

Same assay, conditions: peptide region: Unmod H1 variant; binder concentration: 1:10,000 dilution

| Binder | peptide microarray binding signal |
| --- | --- |
| B1 | 0.000577 ± 6.2e-06 |
| B2 | 0.00098 |
| B3 | 0.00075 ± 1.6e-05 |
| B4 | 0.00167 ± 2.8e-05 |
| B5 | 0.001211 ± 1.2e-05 |
| B6 | 0.000634 |
| B7 | 0.00104 ± 1.1e-05 |
| B8 | 0.002825 ± 2.4e-05 |
| B9 | 0.00115 |
| B10 | 0.00098 |

From the supplement of paper PMC4022240
